High-throughput results (PubChem)
The list is not random: actives were taken first. Their share in the collection is about 28%.
CYP2C9 inhib – blocks human cytochrome P450 2C9; CYP2C9 Supersomes, luciferin-H conversion, luminescence; inhibition, % at 5 µM; 96,000 compounds, 20% hits; AID 777;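 active = blocking of liver enzyme CYP2C9 beyond about 50% at 5 µM, limit read from the data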
CYP2C19 inhib – blocks human cytochrome P450 2C19. CYP2C19 Supersomes, luciferin-H EGE luminescence, 30 min. inhibition, % at 5 µM. 96,000 compounds, 21% hits. P33261;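 active = CYP2C19 inhibition above a set limit at 5 µM in the primary screen, cut at about 50% in these data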;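 note: plate controls were negative control wells for no effect and 2.5 mM tranylcypromine positive control for full effect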
CYP2C9 act – CYP2C9 (human) activation | P11712 | 96,000 compounds, 1.4% hits | recombinant CYP2C9, luciferin-H conversion, luminescence; active compounds read high; factor 1 = untreated enzyme, 0 = blocked | activation factor at 5 µM;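 active = activation factor of 2 or more for CYP2C9 at a 5 µM dose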;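 note: 0 = sulfaphenazole-blocked wells and 1 = vehicle-only wells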
CYP2C19 act – activators of human cytochrome P450 2C19. 96,000 tested, under 10 active. activation factor at 5 µM. recombinant CYP2C19, luciferin-H EGE luminescence; active compounds read high; 0 = fully inhibited enzyme, 1 = untreated enzyme;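 active = activation factor of at least 2 at 5 µM in the primary screen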;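 note: 0 = wells with 2.5 mM tranylcypromine and 1 = vehicle-only wells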
Mac1 fbg inh – CD11b/CD18-fibrinogen binding inhibition. inhibition, % at 10 µM. K562 CD11b/CD18 adhesion to fibrinogen, ATPlite luminescence; Mn2+ added to activate the integrin. AID 1497. 93,000 compounds, 0.54% hits;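 active = primary inhibition of 50% or more at 10 µM, then 40% or more on retest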
Target sequence (P05107 whole entry, looked up, other chains not shown): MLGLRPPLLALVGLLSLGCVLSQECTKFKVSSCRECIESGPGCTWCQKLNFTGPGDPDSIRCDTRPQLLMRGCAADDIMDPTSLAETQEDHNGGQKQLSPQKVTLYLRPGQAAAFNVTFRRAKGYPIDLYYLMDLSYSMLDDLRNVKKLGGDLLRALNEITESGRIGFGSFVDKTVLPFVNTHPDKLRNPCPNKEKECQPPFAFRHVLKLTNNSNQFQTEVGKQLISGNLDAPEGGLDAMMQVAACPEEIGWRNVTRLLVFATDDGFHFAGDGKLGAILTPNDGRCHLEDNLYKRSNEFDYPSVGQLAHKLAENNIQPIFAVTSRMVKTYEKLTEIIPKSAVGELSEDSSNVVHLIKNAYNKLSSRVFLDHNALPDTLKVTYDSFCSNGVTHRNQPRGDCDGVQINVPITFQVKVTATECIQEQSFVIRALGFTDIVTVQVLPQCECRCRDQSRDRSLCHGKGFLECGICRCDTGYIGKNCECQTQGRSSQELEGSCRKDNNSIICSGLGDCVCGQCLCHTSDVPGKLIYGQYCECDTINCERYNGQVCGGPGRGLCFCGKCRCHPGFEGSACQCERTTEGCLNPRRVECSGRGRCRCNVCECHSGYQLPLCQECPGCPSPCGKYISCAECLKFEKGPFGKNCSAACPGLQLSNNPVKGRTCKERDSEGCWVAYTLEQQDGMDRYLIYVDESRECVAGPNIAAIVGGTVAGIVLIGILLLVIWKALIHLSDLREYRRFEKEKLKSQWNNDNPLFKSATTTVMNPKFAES
Mac1 fbg enh – CD11b/CD18-fibrinogen binding enhancement. K562 CD11b/CD18 adhesion to fibrinogen, ATPlite luminescence. activation, % at 10 µM. 93,000 compounds, 0.07% hits. AID 1499;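 active = 10 µM primary screen giving 50% or more activity, confirmed by 40% or more on retest at that dose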
Starred values were filed as active, the others as inactive; / = not tested or not shown.

SMILES	CYP2C9 inhib	CYP2C19 inhib	CYP2C9 act	CYP2C19 act	Mac1 fbg inh	Mac1 fbg enh
O=c1[nH]c2cc3c(cc2cc1CN(CCc1ccccc1)Cc1nnnn1CC1CCCO1)OCO3 (configuration not stated)	-3	4	1	1	-2	2
CC1CCCCC1NS(=O)(=O)c1ccc(S(=O)(=O)N2CCN(CCC#N)CC2)cc1 (configuration not stated)	45	52*	0.6	0.5	-22	4
N#Cc1c(N)nc2c(c1-c1ccncc1)CCCC2	34	76*	0.7	0.2	7	-2
COC(=O)c1ccc(C2C(C#N)=C(C)NC3=C2C(=O)CC(C)(C)C3)cc1 (configuration not stated)	36	24	0.6	0.8	-1	-7
FC(F)(F)c1nnc2ccc(N3CCOCC3)nn12	-18	-20	1.2	1.2	-7	-2
CS(=O)(=O)N(CC(=O)N1CCC(C(N)=O)CC1)c1ccc(Cl)c(C(F)(F)F)c1	-4	-5	1	1.1	2	2
Cc1ccc(S(=O)(=O)N(CC(=O)NCc2ccco2)Cc2ccc(F)cc2)cc1	58*	34	0.4	0.7	-7	-1
CCOCCCNc1ncc2c(n1)CC(c1ccc(C)cc1)CC2=O (configuration not stated)	59*	41	0.4	0.6	-16	-6
CCn1c(COc2ccc(C)cc2)nnc1SCc1ccc(C#N)cc1	18	3	0.8	1	1	-5
c1ccc(CSc2nnc(-c3ccncc3)o2)cc1	93*	97*	0.1	0	-1	1
Cc1ccccc1OCCCC(=O)Nc1ccccc1C(F)(F)F	-122	32	2.2*	0.7	/	/
CCNC(=O)CSc1nc2ccccc2c(=O)n1OC	-7	-25	1.1	1.2	-3	-2
O=C(COC(=O)C1CCCN1C(=O)c1cccs1)Nc1ccc2c(c1)OCO2 (configuration not stated)	46	31	0.5	0.7	-2	-2
Cc1ccc(Cl)cc1N1CCN(S(=O)(=O)c2c(C)[nH]c(=O)[nH]c2=O)CC1	26	24	0.7	0.8	/	/
CCOC(=O)CC(=O)CSc1nc2sc(C)cc2c(=O)n1Cc1ccco1	43	12	0.6	0.9	-8	2
Cc1ccc2nsnc2c1S(=O)(=O)N(Cc1ccco1)Cc1cc2ccc(C)c(C)c2[nH]c1=O	8	2	0.9	1	2	1
NC(=O)C1CCN(CCC(=O)Nc2cccc(Cl)c2)CC1	10	18	0.9	0.8	-6	0
Cc1ccc(/C=N/NC(=O)c2ccccn2)o1	/	/	/	/	2	0
O=C(c1cc(-c2cccs2)on1)N1CCN(c2ccc(F)cc2)CC1	22	12	0.8	0.9	/	/
COc1ccc(-c2cc(C(=O)N3CCOCC3)c3cc(C)ccc3n2)cc1	59*	33	0.4	0.7	-14	0
CCNCc1cc(OCC)c(OCC(=O)NCCc2ccccc2)cc1Cl	19	88*	0.8	0.1	/	/
Nc1cccc(-c2nc3cc(S(=O)(=O)c4ccc5oc(-c6cccc(N)c6)nc5c4)ccc3o2)c1	37	23	0.6	0.8	/	/
COc1ccc(C(NC(=O)c2ccco2)c2ccc(OC)c(OC)c2)cc1OC	61*	72*	0.4	0.3	1	-6
O=C1CCN2C=Nc3cccc4ccc1c2c34	13	6	0.9	0.9	12	-1
Cc1ccccc1NC(=S)NN1CCN(C)CC1	6	-1	0.9	1	/	/
SMILES	CYP2C9 inhib	CYP2C19 inhib	CYP2C9 act	CYP2C19 act	Mac1 fbg inh	Mac1 fbg enh
O=C(Nc1ccc(Br)cc1)C1CCCN1S(=O)(=O)c1cccs1 (configuration not stated)	90*	96*	0.1	0	22	-6
O=C(COC(=O)c1cc(S(=O)(=O)N2CCOCC2)cs1)c1ccccc1	21	9	0.8	0.9	-6	-2
CCCc1ccc(Oc2c(-c3ccc(O)c(C)c3O)n[nH]c2C)cc1	98*	100*	0	0	29	-8
CC1CCN(C(=O)CSc2nc3ccccc3c(=O)n2Cc2ccc3c(c2)OCO3)CC1	67*	62*	0.3	0.4	/	/
N#CC1=C(N)Oc2n[nH]c(-c3cccs3)c2C1c1ccoc1 (configuration not stated)	14	21	0.9	0.8	-20	-3
COC(=O)c1ccccc1NC(=O)c1ccco1	-22	15	1.2	0.9	7	-4
CCOC(=O)c1cc2sc(C)cc2n1CCCN1C(=O)c2ccccc2C1=O	57*	14	0.4	0.9	/	/
CCOC(=O)C1=CN(c2cccc(F)c2)C=C(C(=O)OCC)C1c1cc(OC)c(O)c([N+](=O)[O-])c1	57*	-16	0.4	1.2	8	2
COc1cccc(N2CCN(C(=O)CN(c3ccc(C)cc3)S(=O)(=O)c3c(C)n[nH]c3C)CC2)c1	81*	58*	0.2	0.4	-4	0
O=C(c1cccnc1)N1CCN(Cc2cccc(Br)c2)CC1	27	94*	0.7	0.1	5	-3
O=C(c1ccc(Cl)c(F)c1F)N1CCCC1	-1	14	1	0.9	17	2
O=C(Nc1ccc2c(c1)oc1ccccc12)N1CCOCC1	12	36	0.9	0.6	2	-2
CCOC(=O)C1=C(CC)OC(N)=C(C#N)C1c1cc(OC)ccc1OC (configuration not stated)	98*	82*	0	0.2	-18	-1
CC(=O)Nc1ccc(S(=O)(=O)Nc2ccc(S(=O)(=O)N3CCCCCC3)cc2)cc1	82*	14	0.2	0.9	3	2
O=C(Cc1cccs1)NCc1ccccc1F	10	71*	0.9	0.3	-13	-2
O=C(NCCCn1ccnc1)C(Cc1ccccc1)N1C(=O)c2ccccc2C1=O (configuration not stated)	62*	64*	0.4	0.4	53	-3
COCCNC(=O)c1onc(CSc2ccccc2)c1C(=O)O	34	25	0.7	0.8	/	/
Nc1cc(=O)[nH]c(=O)n1Cc1ccco1	17	-22	0.8	1.2	2	-2
O=C(NCc1ccccn1)Nc1ccc2c(c1)OCO2	14	35	0.9	0.6	1	0
